Values joined by “and” are separate entries in the source; they are usually repeats but may differ in a detail not shown here. Identical values can stand only once. Some structures have more than one record in an assay (separate samples or runs), and their calls can disagree. Active and inactive are the calls of the source. How the source made its calls: active means hit-call score of the fitted dose curve at least 0.9, where 1 is the maximum; inactive means score below 0.9.

Assay [1] is described as follows: ATG_M_32_CIS: Attagene CIS-FACTORIAL HepG2 Assay for M32 Transcription Factor (Internal Marker) (AID 2282949).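 Further: background control marker of the multiplexed CIS panel rather than a real target.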 The following applies: HepG2 Attagene cis-factorial M32 reporter, mRNA; actives raise or lower the signal. The essentials: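 HepG2 transfectants (cis-regulated reporter transcription units) dosed 24 h. Reporter mRNA by RT-PCR plus CE, analysed as gain or loss relative to DMSO.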

The nature of assay [2]: ATG_M_06_CIS: Attagene CIS-FACTORIAL HepG2 Assay for M06 Transcription Factor (Internal Marker) (AID 2282950). The following applies: HepG2 Attagene CIS-FACTORIAL M06 internal marker reporter; actives raise or lower the signal. The essentials:
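Steps: transfect HepG2 with multiplexed cis-element reporter constructs; dose chemical 24 h; extract RNA with DNase treatment; reverse-transcribe, PCR-amplify, 6-FAM label, HpaI digest; separate fragments by capillary electrophoresis. Activity fitted both directions versus DMSO.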

Assay [3] deals with Hypoxia-inducible factor 1-alpha (Homo sapiens) (UniProt Q16665). Briefly: ATG_HIF1a_CIS: Attagene CIS-FACTORIAL HepG2 Assay for human Hypoxia Inducible Factor 1 (HIF1A) (AID 2282951). The following applies: HepG2 Attagene cis-factorial HIF1a reporter transcription; actives raise or lower the signal. The essentials:
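Activity is fitted in both directions relative to DMSO. Reporter transcripts are read by RT-PCR, fluorescent primer extension and capillary electrophoresis after 24 h chemical treatment. The cells are HepG2 carrying transiently transfected cis-element-driven reporter units responding to endogenous factors.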

The target of assay [4] is Hepatocyte nuclear factor 6 (Homo sapiens) (UniProt Q9UBC0). Briefly: ATG_HNF6_CIS: Attagene CIS-FACTORIAL HepG2 Assay for human Hepatocyte Nuclear Factor 6 (HNF6) (AID 2282952). The following applies: HepG2 Attagene cis-factorial HNF6 reporter transcription; actives raise or lower the signal. Put shortly: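 First, HepG2 cells were transfected with the multiplexed cis reporter library and dosed with chemical for 24 h. Next, RNA was reverse-transcribed, PCR-amplified and fluorescently labelled. Finally, HpaI-digested fragments were read by capillary electrophoresis.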
Sequence of Hepatocyte nuclear factor 6 (Homo sapiens) (Q9UBC0 whole entry, looked up, the tested form may be a part): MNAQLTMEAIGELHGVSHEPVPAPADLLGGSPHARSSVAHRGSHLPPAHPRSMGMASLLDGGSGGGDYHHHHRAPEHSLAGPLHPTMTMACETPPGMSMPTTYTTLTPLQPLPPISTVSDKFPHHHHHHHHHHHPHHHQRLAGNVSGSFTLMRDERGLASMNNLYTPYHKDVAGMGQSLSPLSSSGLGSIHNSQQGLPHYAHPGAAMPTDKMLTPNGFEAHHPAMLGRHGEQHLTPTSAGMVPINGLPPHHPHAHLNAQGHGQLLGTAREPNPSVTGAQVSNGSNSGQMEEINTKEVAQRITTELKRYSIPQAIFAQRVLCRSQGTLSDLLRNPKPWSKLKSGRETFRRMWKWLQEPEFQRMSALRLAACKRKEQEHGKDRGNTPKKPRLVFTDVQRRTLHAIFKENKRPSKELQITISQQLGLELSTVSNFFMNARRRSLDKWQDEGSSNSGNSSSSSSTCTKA

Assay [5] concerns the target Heat shock factor protein 1 (Homo sapiens) (UniProt Q00613). The assay can be described thus: ATG_HSE_CIS: Attagene CIS-FACTORIAL HepG2 Assay for human Heat Shock Transcription Factor 1 (HSE) (AID 2282953). To be noted: HepG2 HSE cis-reporter, Attagene RNA transcription; actives raise or lower the signal. The essentials:
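Cells were transfected with cis-element-driven reporter constructs, dosed for 24 h, then total RNA was reverse-transcribed and reporter cDNA amplified, FAM-labelled and digested with HpaI. Fragments were resolved by capillary electrophoresis; gain or loss was fitted against DMSO.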

A short description of assay [6]: ATG_MRE_CIS: Attagene CIS-FACTORIAL HepG2 Assay for human Metal Responsive Element (MRE) (AID 2282954). The following applies: HepG2 MRE cis-reporter transcription, Attagene multiplex; actives raise or lower the signal. The essentials:
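Measured here is mRNA induction from an MRE cis-element reporter in HepG2 after 24 h, quantified by fluorescence of labelled RT-PCR products on capillary electrophoresis; gain- and loss-of-signal fits use DMSO as baseline.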

Assay [7] is described as follows: ATG_PBREM_CIS: Attagene CIS-FACTORIAL HepG2 Assay for human Phenobarbital-responsive Enhancer Module (PBREM) (AID 2282955). To be noted: HepG2 PBREM cis-reporter, Attagene multiplexed transcription; actives raise or lower the signal. Put shortly: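 Endogenous transcription factor activity was read from reporter transcripts in transiently transfected human HepG2 liver cells after 24 h dosing. RT-PCR products were fluorescently labelled, HpaI-cut and sized by capillary electrophoresis; activity fitted bidirectionally against DMSO baseline.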

Assay [8] concerns the target Paired box protein Pax-6 (Homo sapiens) (UniProt P26367). The assay can be described thus: ATG_Pax6_CIS: Attagene CIS-FACTORIAL HepG2 Assay for human Paired Box 6 (PAX6) (AID 2282956). To be noted: HepG2 CIS-FACTORIAL PAX6 reporter transcription, RNA readout; actives raise or lower the signal. Put shortly:
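DMSO-referenced bidirectional fits of reporter mRNA fluorescence; HepG2 with transient cis-promoter MRTUs, 24 h post-dose, RT-PCR plus capillary electrophoresis detection.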

Assay [9] in a line: ATG_PXRE_CIS: Attagene CIS-FACTORIAL HepG2 Assay for human Pregnane X Receptor Element (PXRE) (AID 2282957). The following applies: HepG2 Attagene CIS-FACTORIAL PXRE reporter, mRNA; actives raise or lower the signal. The essentials:
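After a 24 h chemical incubation, total RNA from transfected HepG2 cells was reverse-transcribed and reporter cDNA amplified, FAM-labeled, HpaI-digested and sized by capillary electrophoresis. DMSO served as baseline for bidirectional curve fitting.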

Assay [10] can be described thus: ATG_PPRE_CIS: Attagene CIS-FACTORIAL HepG2 Assay for human Peroxisome Proliferator-activated Response Element (PPRE) (AID 2282958). To be noted: HepG2 PPRE cis-element reporter, Attagene transcription factor profiling; actives raise or lower the signal. Put shortly:
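Endogenous PPRE-driven transcription is measured in HepG2 cells carrying transfected multi-reporter constructs. Reporter transcripts are quantified by RT-PCR, HpaI digestion and capillary electrophoresis 24 h after dosing. DMSO baseline, bidirectional fit.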

Assay [11] in a line: ATG_RORE_CIS: Attagene CIS-FACTORIAL HepG2 Assay for human RAR-related Orphan Receptor Element (RORE) (AID 2282959). The following applies: HepG2 Attagene cis-factorial RORE reporter, mRNA; actives raise or lower the signal. Put shortly: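 RORE reporter transcripts reflecting endogenous factor activity were read after 24 h compound exposure of transfected HepG2 cells, using reverse transcription, PCR, fluorescent labelling and capillary electrophoresis sizing. Gain or loss fitted against DMSO.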

Assay [12] can be described thus: ATG_Sox_CIS: Attagene CIS-FACTORIAL HepG2 Assay for human SRY-box transcription factor (SOX) (AID 2282960). The following applies: HepG2 Attagene cis-factorial SOX reporter, mRNA; actives raise or lower the signal. Put shortly:
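Reporter transcripts, measured by RT-PCR and capillary electrophoresis of labelled fragments, report endogenous SOX transcription factor activity. Transiently transfected human HepG2 cells receive chemical for 24 h; changes in either direction are fitted relative to DMSO.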

The target of assay [13] is Transcription factor Sp1 (Homo sapiens) (UniProt P08047). The assay can be described thus: ATG_Sp1_CIS: Attagene CIS-FACTORIAL HepG2 Assay for human Specificity Protein 1 (Sp1) (AID 2282961). The following applies: HepG2 Sp1 cis-reporter transcription, actives raise or lower the signal. Put shortly: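 Read-out is reporter transcript level, measured by RT-PCR and fluorescent capillary electrophoresis after 24 h chemical treatment. System: transiently transfected HepG2 cells reporting endogenous transcription factor activity; gain or loss fitted against DMSO baseline.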
Sequence of Transcription factor Sp1 (Homo sapiens) (P08047 whole entry, looked up): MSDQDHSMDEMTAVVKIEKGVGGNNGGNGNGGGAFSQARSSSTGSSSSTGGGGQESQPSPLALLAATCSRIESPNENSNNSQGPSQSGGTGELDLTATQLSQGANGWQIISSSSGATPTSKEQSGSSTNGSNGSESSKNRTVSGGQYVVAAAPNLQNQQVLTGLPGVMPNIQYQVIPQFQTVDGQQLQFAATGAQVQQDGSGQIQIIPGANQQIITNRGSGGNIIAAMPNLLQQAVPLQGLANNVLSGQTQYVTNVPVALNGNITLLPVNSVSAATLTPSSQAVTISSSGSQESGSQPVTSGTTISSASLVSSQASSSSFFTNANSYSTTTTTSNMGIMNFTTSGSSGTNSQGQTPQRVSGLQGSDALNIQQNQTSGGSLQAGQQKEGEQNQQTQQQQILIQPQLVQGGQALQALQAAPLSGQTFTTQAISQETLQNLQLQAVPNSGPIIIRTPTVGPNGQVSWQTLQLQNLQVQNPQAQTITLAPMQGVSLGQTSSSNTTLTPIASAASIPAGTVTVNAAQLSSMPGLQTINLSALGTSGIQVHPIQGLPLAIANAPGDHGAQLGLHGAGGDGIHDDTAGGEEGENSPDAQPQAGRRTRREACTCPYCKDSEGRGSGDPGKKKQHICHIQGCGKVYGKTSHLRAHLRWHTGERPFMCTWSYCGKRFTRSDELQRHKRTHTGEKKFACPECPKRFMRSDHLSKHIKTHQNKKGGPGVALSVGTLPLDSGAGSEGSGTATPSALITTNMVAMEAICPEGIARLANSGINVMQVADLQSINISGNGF

A short description of assay [14]: ATG_SREBP_CIS: Attagene CIS-FACTORIAL HepG2 Assay for human Sterol Regulatory Element Binding (SREBP) (AID 2282962). The following applies: HepG2 Attagene cis-factorial SREBP reporter, mRNA; actives raise or lower the signal. Put shortly:
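In this cis-format assay, HepG2 liver cells express reporters controlled by promoter elements responsive to native transcription factors. Exposure lasts 24 h; reporter mRNA fluorescence from capillary electrophoresis gives the signal, fitted bidirectionally against DMSO.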

In assay [15] the target is Signal transducer and activator of transcription 3 (Homo sapiens) (UniProt P40763). Briefly: ATG_STAT3_CIS: Attagene CIS-FACTORIAL HepG2 Assay for human Signal Transducer and Activator of Transcription 3 (STAT3) (AID 2282963). To be noted: HepG2, Attagene cis-factorial STAT3 reporter transcription; actives raise or lower the signal. The essentials:
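Fluorescence intensity of 6-FAM-labelled reporter fragments, separated by capillary electrophoresis after RT-PCR, gave the signal. Cells were HepG2 transfected with cis-element reporter units and treated 24 h; fitting was bidirectional relative to DMSO.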

The nature of assay [16]: ATG_TA_CIS: Attagene CIS-FACTORIAL HepG2 Assay for human TA Basal Promoter (AID 2282964). The following applies: HepG2 Attagene CIS-factorial TA basal promoter reporter; actives raise or lower the signal. The essentials: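 Steps: transfect HepG2 with MRTUs; dose 24 h; isolate RNA, DNase-treat, reverse-transcribe; PCR and FAM-label reporter cDNA; digest with HpaI 2h at 37 C; run capillary electrophoresis. Activity fitted both directions against DMSO.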

Assay [17] can be described thus: ATG_TCF_b_cat_CIS: Attagene CIS-FACTORIAL HepG2 Assay for human T-Cell-Factor with beta-catenin (TCF/b-cat) (AID 2282965). To be noted: HepG2 TCF/beta-catenin cis-reporter transcription, actives raise or lower the signal. The essentials: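 Cells of the HepG2 line carry transiently transfected reporter units whose promoters respond to endogenous factors. Twenty-four hours post-dosing, reporter mRNA induction is measured by fluorescent RT-PCR and capillary electrophoresis, with DMSO as baseline.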

The nature of assay [18]: ATG_TAL_CIS: Attagene CIS-FACTORIAL HepG2 Assay for human TAL Basal Promoter (AID 2282966).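 Further: background control endpoint measuring basal TAL promoter reporter mRNA not a specific factor.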 The following applies: HepG2 Attagene cis-factorial TAL promoter reporter; actives raise or lower the signal. The essentials: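 Basal-promoter background-control endpoint from a multiplexed HepG2 reporter panel. Cells were exposed 24 h, then reporter mRNA was read by RT-PCR/CE fluorescence and fitted in both directions relative to DMSO.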

A short description of assay [19]: ATG_TGFb_CIS: Attagene CIS-FACTORIAL HepG2 Assay for human Transforming Growth Factor (TGF) (AID 2282967). The following applies: HepG2 Attagene CIS TGFb reporter, mRNA transcription; actives raise or lower the signal. Put shortly:
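Cells were dosed for 24 hours, after which total RNA was reverse-transcribed and reporter sequences amplified, labeled and sized by capillary electrophoresis. Activity was fitted in both directions against DMSO.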

Assay [20] in a line: ATG_VDRE_CIS: Attagene CIS-FACTORIAL HepG2 Assay for human Vitamin D Receptor Element (VDRE) (AID 2282968). To be noted: HepG2 VDRE cis-reporter transcription, actives raise or lower the signal. The essentials:
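Compounds were applied for 24 h to HepG2 cells transfected with promoter-regulated reporter units. Total RNA was reverse-transcribed, and reporter amplicons were fluorescently labelled and sized by capillary electrophoresis.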

Sequence of Heat shock factor protein 1 (Homo sapiens) (Q00613 whole entry, looked up, the tested form may be a part): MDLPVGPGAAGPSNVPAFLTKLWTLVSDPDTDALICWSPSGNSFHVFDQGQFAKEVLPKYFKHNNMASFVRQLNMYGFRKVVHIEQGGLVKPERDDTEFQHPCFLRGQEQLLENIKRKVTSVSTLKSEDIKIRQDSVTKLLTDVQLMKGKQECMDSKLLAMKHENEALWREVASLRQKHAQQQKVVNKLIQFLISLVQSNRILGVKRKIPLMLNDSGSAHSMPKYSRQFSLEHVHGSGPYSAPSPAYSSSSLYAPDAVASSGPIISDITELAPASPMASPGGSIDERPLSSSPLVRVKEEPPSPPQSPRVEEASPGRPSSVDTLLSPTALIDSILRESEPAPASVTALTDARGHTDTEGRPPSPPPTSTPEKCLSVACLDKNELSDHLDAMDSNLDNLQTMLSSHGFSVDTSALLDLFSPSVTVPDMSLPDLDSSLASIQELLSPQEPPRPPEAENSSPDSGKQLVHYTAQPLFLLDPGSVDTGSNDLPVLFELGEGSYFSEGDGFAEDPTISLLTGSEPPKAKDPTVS
Sequence of Signal transducer and activator of transcription 3 (Homo sapiens) (P40763 whole entry, looked up, the tested form may be a part): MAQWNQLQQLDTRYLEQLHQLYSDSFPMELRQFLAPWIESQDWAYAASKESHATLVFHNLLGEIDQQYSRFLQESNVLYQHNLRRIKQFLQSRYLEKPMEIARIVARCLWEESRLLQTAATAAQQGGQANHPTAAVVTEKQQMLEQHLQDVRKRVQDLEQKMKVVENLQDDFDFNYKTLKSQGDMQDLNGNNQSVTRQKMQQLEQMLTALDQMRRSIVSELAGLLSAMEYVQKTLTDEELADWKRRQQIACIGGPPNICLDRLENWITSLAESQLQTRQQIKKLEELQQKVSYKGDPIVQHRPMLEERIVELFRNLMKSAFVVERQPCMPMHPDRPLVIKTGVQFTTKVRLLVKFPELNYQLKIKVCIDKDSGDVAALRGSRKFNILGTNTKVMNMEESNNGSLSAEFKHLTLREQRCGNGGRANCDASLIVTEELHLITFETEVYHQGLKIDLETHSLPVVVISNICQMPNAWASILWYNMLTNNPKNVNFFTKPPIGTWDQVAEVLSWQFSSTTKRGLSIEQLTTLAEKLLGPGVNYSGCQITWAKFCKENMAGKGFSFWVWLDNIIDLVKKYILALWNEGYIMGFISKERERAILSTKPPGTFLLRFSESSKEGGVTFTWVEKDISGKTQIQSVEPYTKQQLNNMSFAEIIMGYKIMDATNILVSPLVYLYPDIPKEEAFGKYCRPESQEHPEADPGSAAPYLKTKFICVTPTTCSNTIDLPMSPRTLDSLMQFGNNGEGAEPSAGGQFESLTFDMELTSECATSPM
Sequence of Hypoxia-inducible factor 1-alpha (Homo sapiens) (Q16665 whole entry, looked up): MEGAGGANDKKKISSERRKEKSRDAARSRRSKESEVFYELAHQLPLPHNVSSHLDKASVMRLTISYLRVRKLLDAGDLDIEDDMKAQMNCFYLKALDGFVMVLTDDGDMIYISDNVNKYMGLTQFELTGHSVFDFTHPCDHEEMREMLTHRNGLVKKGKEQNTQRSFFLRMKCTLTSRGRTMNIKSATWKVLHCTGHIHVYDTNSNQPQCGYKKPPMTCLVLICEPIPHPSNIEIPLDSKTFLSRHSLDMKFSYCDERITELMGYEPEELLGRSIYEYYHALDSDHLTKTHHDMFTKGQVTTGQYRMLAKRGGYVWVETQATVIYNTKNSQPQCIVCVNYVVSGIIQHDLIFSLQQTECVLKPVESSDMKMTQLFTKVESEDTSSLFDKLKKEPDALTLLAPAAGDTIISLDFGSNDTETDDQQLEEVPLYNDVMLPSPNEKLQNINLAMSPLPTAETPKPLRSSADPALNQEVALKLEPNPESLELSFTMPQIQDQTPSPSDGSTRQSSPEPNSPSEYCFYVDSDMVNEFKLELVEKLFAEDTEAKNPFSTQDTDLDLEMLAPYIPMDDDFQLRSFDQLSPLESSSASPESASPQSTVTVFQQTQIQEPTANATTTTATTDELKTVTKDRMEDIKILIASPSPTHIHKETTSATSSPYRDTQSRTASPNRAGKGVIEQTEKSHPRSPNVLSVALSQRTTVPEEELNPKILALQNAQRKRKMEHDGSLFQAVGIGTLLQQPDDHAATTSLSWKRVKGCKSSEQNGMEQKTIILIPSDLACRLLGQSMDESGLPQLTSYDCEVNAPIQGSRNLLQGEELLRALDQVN
Sequence of Paired box protein Pax-6 (Homo sapiens) (P26367 whole entry, looked up): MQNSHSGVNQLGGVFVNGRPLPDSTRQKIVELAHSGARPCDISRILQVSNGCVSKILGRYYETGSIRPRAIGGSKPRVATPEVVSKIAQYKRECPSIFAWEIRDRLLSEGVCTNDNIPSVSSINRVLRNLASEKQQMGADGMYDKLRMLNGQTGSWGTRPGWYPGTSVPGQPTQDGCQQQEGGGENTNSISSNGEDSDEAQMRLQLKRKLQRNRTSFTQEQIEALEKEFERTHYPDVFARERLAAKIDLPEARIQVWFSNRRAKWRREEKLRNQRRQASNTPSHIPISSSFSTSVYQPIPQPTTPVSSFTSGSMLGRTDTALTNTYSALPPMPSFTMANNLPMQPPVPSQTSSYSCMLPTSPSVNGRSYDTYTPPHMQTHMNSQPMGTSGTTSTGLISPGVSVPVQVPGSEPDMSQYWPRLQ

Consider `CCCCCCC(C)(C)C(=O)O`, for which the call in assay [1], in assay [2], in [4], in assay [6], in assay [7] and in assay [11] was inactive. The result in assay [12], in assay [13], in assay [14], in [15], in assay [16] and in assay [17] was inactive. Besides, the compound was called inactive in [18] and in [19]. For the same compound, the half-maximal activity concentration (AC50) is 188 µM (active) in [3]; 187 µM (active) in assay [5]; 164 µM (active) in [8]; 27.4 µM (active) in [9]; 55.5 µM (active) in [10]; 73.2 µM (active) in [20].
Turning to `O=C1c2ccccc2C(=O)c2c(O)c(O)cc(O)c21`, the compound was called inactive in assay [1], in assay [2], in assay [3], in assay [4], in assay [5] and in assay [6]. Also, the result in [7], in [8], in [10], in assay [11], in assay [12] and in assay [13] was inactive. Further, the compound was called inactive in [14], in assay [15], in assay [16], in assay [17], in assay [18] and in [19]. The compound was classed as inactive in assay [20]. The half-maximal activity concentration (AC50) in [9] was 26.6 µM (active).
As to `C=C(c1ccc(C(=O)O)cc1)c1cc2c(cc1C)C(C)(C)CCC2(C)C`, the half-maximal activity concentration (AC50) is 32.2 µM (active) in assay [1]; 16.2 µM (active) and 27.9 µM (active) in [5]; 13.8 µM (active) and 23 µM (active) in assay [6]; 30.3 µM (active) in [7]; 14.9 µM (active) and 25.3 µM (active) in assay [8]; 0.154 µM (active) in [9]. For the same compound, the AC50 is 9.14 nM (active) and 19.3 nM (active) in assay [10]; 2.2 µM (active) in assay [11]; 32.9 µM (active) in assay [13]; 11.1 µM (active) and 29.8 µM (active) in assay [16]; 13.7 µM (active) in assay [17]; 30.4 µM (active) in [18]. The AC50 in assay [20] was 2.11 µM (active). The compound was classed as inactive in assay [1], in assay [2], in assay [3], in assay [4], in [7] and in assay [9]. The call in assay [11], in assay [12], in assay [13], in assay [14], in assay [15] and in assay [17] was inactive. For the same compound, the compound was called inactive in [18], in [19] and in [20].

One may read the AC50 as the concentration giving half of the maximal activity seen.
